Measurements published in PubChem BioAssay (Tox21).
Inconclusive results are not listed. Calls of active or inactive are those of the source. Unless noted, calls come from the whole dose curve.

How the values were obtained:
[1] = qHTS assay to identify small molecule agonists of the peroxisome proliferator-activated receptor delta (PPARd) signaling pathway - cell viability counter screen (AID 743211; active = well fitted curve in the direction sought with a large enough effect in the repeat runs; an effect the other way counts as inactive or inconclusive; note: nearly all actives have a fitted effect of over 55% in size); conditions: PPARd-bla HEK293H viability, CellTiter-Glo luminescence, 17 h; series mostly up to 62.6 µM
Method in brief: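 In the same wells used for beta-lactamase reporter measurement, cytotoxicity is scored by CellTiter-Glo. HEK293H PPARd-bla cells receive compound for 17 h at 37C following a 5 h settling period.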

[2] = target: Peroxisome proliferator-activated receptor delta (Homo sapiens) (UniProt Q03181); test: qHTS assay to identify small molecule agonists of the peroxisome proliferator-activated receptor delta (PPARd) signaling pathway (AID 743212); conditions: HEK293H PPARd-UAS-bla, beta-lactamase FRET ratio, 17 h; series mostly up to 62.6 µM
Method in brief: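 Tox21 library screened in GeneBLAzer PPARd UAS-bla HEK293H cells. After compound treatment at 37 C, a FRET-based beta-lactamase substrate was applied for 2 h and fluorescence recorded.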

[3] = qHTS assay to identify small molecule antagonists of the peroxisome proliferator-activated receptor delta (PPARd) signaling pathway - cell viability counter screen (AID 743213; active = well fitted curve in the direction sought with a large enough effect in the repeat runs; an effect the other way counts as inactive or inconclusive; note: nearly all actives have a fitted effect of over 50% in size); conditions: PPARd-bla HEK293H viability, CellTiter-Glo luminescence, 17 h; series mostly up to 62 µM
Method in brief: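 CellTiter-Glo was added to PPARd-bla HEK293H wells following 17 h compound treatment in the presence of 300 nM L165041. Luminescence was recorded after 30 min at room temperature.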

[4] = target: Bile acid receptor (Homo sapiens) (UniProt Q96RI1); test: qHTS assay to identify small molecule antagonists of the farnesoid-X-receptor (FXR) signaling pathway (AID 743217; active = well fitted inhibition curve with a large enough effect in the signal ratio in the repeat runs, not every such curve was filed as active; the % refers to the signal ratio); conditions: HEK293T FXR-UAS-bla, beta-lactamase ratio, CDCA-stimulated, 16 h; series mostly up to 62.6 µM
Method in brief: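 Antagonist mode: chenodeoxycholic acid at 50 uM final stimulates a UAS-driven beta-lactamase reporter in HEK 293T FXR-bla cells during 16 h, 37C compound exposure. Read-out is FRET substrate fluorescence after 2 h at room temperature.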

[5] = target: Bile acid receptor (Homo sapiens) (UniProt Q96RI1); test: qHTS assay to identify small molecule agonists of the farnesoid-X-receptor (FXR) signaling pathway (AID 743220; active = well fitted activation curve with a large enough effect in the signal ratio in the repeat runs, not every such curve was filed as active; the % refers to the signal ratio); conditions: HEK293T FXR-UAS-bla, beta-lactamase FRET ratio, 16 h; series mostly up to 62.6 µM
Method in brief: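 FXR-UAS-bla HEK 293T cells carrying a UAS-driven beta-lactamase reporter were plated for 5 h at 37C/5% CO2, then exposed to DMSO-dissolved Tox21 10K compounds for 16 h at 37C. A LiveBLAzer B/G FRET substrate was loaded for 2 h at room temperature before fluorescence reading.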

[6] = qHTS assay to identify small molecule antagonists of the farnesoid-X-receptor (FXR) signaling pathway - cell viability counter screen (AID 743221; active = well fitted cell-killing curve with a large enough effect in the repeat runs, not every such curve was filed as active; note: nearly all actives have a fitted effect of over 50% in size); conditions: FXR-bla HEK293T viability, CellTiter-Glo luminescence, 16 h; series mostly up to 62.6 µM
Method in brief: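 Here viability was scored by luminescence after CellTiter-Glo addition to wells already read for beta-lactamase. Prior treatment: compound plus CDCA (50 uM final), 16 h, 37 C, HEK 293T FXR-bla cells.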

[7] = target: Vitamin D3 receptor (Homo sapiens) (UniProt P11473); test: qHTS assay to identify small molecule agonists of the vitamin D receptor (VDR) signaling pathway (AID 743222); conditions: HEK293T VDR-UAS-bla, beta-lactamase FRET ratio, 16 h; series mostly up to 63.5 µM
Method in brief: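 Agonist mode, beta-lactamase reporter: fluorescence from LiveBLAzer B/G FRET substrate (2 h, room temperature) read after 16 h compound treatment at 37 C of VDR-bla cells, which were pre-incubated 4 h after seeding.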

[8] = target: Vitamin D3 receptor (Homo sapiens) (UniProt P11473); test: qHTS assay to identify small molecule antagonists of the vitamin D receptor (VDR) signaling pathway (AID 743223; active = well fitted inhibition curve with a large enough effect in the signal ratio in the repeat runs, not every such curve was filed as active; the % refers to the signal ratio); conditions: VDR-UAS-bla HEK293T, beta-lactamase FRET ratio, 16 h; series mostly up to 61 µM
Method in brief: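 Inhibition of agonist-driven VDR signalling is scored in VDR-bla cells: 3 nM final 1alpha,25-dihydroxyvitamin D3 plus compound, 16 h at 37C, then beta-lactamase detection by FRET substrate fluorescence after 2 h.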

[9] = qHTS assay to identify small molecule agonists of the vitamin D receptor (VDR) signaling pathway - cell viability counter screen (AID 743224; active = well fitted curve in the direction sought with a large enough effect in the repeat runs; an effect the other way counts as inactive or inconclusive; note: nearly all actives have a fitted effect of over 50% in size); conditions: VDR-bla HEK293T viability, CellTiter-Glo luminescence, 16 h; series mostly up to 62.6 µM
Method in brief: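 Counter screen run in the same wells as the VDR-bla reporter assay: CellTiter-Glo luminescence, 30 min at room temperature, after 16 h compound treatment at 37C of cells pre-plated for 4 h.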

[10] = qHTS assay to identify small molecule antagonists of the vitamin D receptor (VDR) signaling pathway - cell viability counter screen (AID 743225; active = well fitted curve in the direction sought with a large enough effect in the repeat runs; an effect the other way counts as inactive or inconclusive; note: nearly all actives have a fitted effect of over 50% in size); conditions: VDR-bla HEK293T viability, CellTiter-Glo luminescence, 16 h; series mostly up to 61 µM
Method in brief: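 Compounds were pinned onto VDR-bla HEK 293T cells together with 1-alpha,25-dihydroxyvitamin D3 at 3 nM final. After 16 h at 37C and 5% CO2 plus the reporter readout, cell viability was measured by CellTiter-Glo luminescence (30 min, room temperature).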

[11] = qHTS assay to identify small molecule agonists of the NFkB signaling pathway (AID 1159509; active = well fitted curve in the direction sought with a large enough effect in the signal ratio in the repeat runs, not every such curve was filed as active; the % refers to the signal ratio); conditions: NFkB-bla ME-180 cells, beta-lactamase FRET ratio, 5 h; series mostly up to 61 µM
Method in brief: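 Agonist activity was read as beta-lactamase-driven FRET change (460 and 530 nm emission, 405 nm excitation) following 1.5 hr substrate loading at room temperature. Beforehand, ME-180 NFkB-bla reporter cells were treated with compounds for 5 hr at 37 C.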

[12] = qHTS assay to identify small molecule agonists of the NFkB signaling pathway - cell viability counter screen (AID 1159515); conditions: NFkB-bla ME-180 viability, CellTiter-Glo luminescence, 5 h; series mostly up to 61 µM; note: nearly all actives have a fitted effect of over 55% in size
Method in brief: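 Read by CellTiter-Glo luminescence (30 min, room temperature) in the wells also used for the beta-lactamase FRET read. ME-180 NFkB-bla cells at 2,000 per well were plated overnight, then exposed to compound for 5 hr at 37 C.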

[13] = qHTS assay to identify small molecule agonists of the endoplasmic reticulum stress response signaling pathway (AID 1159516; active = well fitted activation curve with a large enough effect in the signal ratio in the repeat runs, not every such curve was filed as active; the % refers to the signal ratio); conditions: ESRE-bla HeLa, ER stress beta-lactamase reporter, 5 h; series mostly up to 61 µM
Method in brief: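 Ratiometric FRET readout (405 nm excitation; 460 and 530 nm emission) of a beta-lactamase gene driven by the ER stress response element, after 2 hr substrate loading. HeLa ESRE-bla cells were seeded overnight and treated with compounds for only 5 hr at 37 C.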

[14] = qHTS assay to identify small molecule agonists of the endoplasmic reticulum stress response signaling pathway - cell viability counter screen (AID 1159517); conditions: ESRE-bla HeLa viability, CellTiter-Glo luminescence, 5 h; series mostly up to 61 µM; note: nearly all actives have a fitted effect of over 50% in size
Method in brief: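 In parallel with the ESRE reporter read, cytotoxicity was scored by CellTiter-Glo luminescence (30 min, room temperature) on HeLa ESRE-bla cells dosed for 5 hr.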

[15] = qHTS assay to identify small molecule antagonists of the retinoid-related orphan receptor gamma (ROR-gamma) signaling pathway - cell viability counter screen (AID 1159520; active = well fitted curve in the direction sought with a large enough effect in the repeat runs; an effect the other way counts as inactive or inconclusive; note: nearly all actives have a fitted effect of over 50% in size); conditions: Tet-on RORgamma CHO cells viability, ATP luminescence, 16 h; series mostly up to 92.4 µM
Method in brief: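 Tet-on ROR gamma CHO cells were given compounds for 2 hr, then doxycycline hyclate at 1 uM final, and incubated 16 hr at 37 C. Viability was measured as ATP content by CellTiter-Glo luminescence.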

[16] = qHTS assay to identify small molecule agonists of the AP-1 signaling pathway - cell viability counter screen (AID 1159525); conditions: ME-180 AP-1-bla cells viability, ATP luminescence, 5 h; series mostly up to 76.8 µM; note: nearly all actives have a fitted effect of over 55% in size
Method in brief: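 Same-well cytotoxicity counter screen of the Tox21 10K library in ME-180 cells. The readout is ATP-dependent luminescence after 5 h compound treatment. Data are normalised to DMSO and tetra n-octyl ammonium bromide controls.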

[17] = qHTS assay to identify small molecule agonists of the AP-1 signaling pathway (AID 1159526); conditions: ME-180 (cervical carcinoma) AP-1-bla reporter, beta-lactamase FRET ratio, 5 h; series mostly up to 76.8 µM
[18] = target: Peroxisome proliferator-activated receptor delta (Homo sapiens) (UniProt Q03181); test: qHTS assay to identify small molecule antagonists of the peroxisome proliferator-activated receptor delta (PPARd) signaling pathway (AID 743215; active = well fitted inhibition curve with a large enough effect in the signal ratio in the repeat runs, not every such curve was filed as active; the % refers to the signal ratio;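 note: cells stimulated with agonist L165041 at 300 nM final during compound exposure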); conditions: HEK293H PPARd-UAS-bla, beta-lactamase FRET ratio, antagonist, 17 h; series mostly up to 62 µM
Method in brief: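 Agonist L165041 (300 nM final) added with compound to PPARd-bla HEK293H UAS-bla reporter cells; 17 h incubation at 37 C. Read-out: LiveBLAzer FRET substrate, 2 h at room temperature, fluorescence intensity.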

[19] = qHTS assay to identify small molecule agonists of the farnesoid-X-receptor (FXR) signaling pathway - cell viability counter screen (AID 743218; active = well fitted curve in the direction sought with a large enough effect in the repeat runs; an effect the other way counts as inactive or inconclusive; note: nearly all actives have a fitted effect of over 45% in size); conditions: FXR-bla HEK293T viability, CellTiter-Glo luminescence, 16 h; series mostly up to 62.6 µM
Method in brief: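 Viability counter screen in the same wells: CellTiter-Glo luminescence, 30 min room-temperature incubation, measured after the beta-lactamase read. Cells were GeneBLAzer FXR-UAS-bla HEK 293T, compound-treated 16 h at 37C.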

Measured: Potency

Bile acid receptor (Homo sapiens), sequence (Q96RI1 whole entry, looked up): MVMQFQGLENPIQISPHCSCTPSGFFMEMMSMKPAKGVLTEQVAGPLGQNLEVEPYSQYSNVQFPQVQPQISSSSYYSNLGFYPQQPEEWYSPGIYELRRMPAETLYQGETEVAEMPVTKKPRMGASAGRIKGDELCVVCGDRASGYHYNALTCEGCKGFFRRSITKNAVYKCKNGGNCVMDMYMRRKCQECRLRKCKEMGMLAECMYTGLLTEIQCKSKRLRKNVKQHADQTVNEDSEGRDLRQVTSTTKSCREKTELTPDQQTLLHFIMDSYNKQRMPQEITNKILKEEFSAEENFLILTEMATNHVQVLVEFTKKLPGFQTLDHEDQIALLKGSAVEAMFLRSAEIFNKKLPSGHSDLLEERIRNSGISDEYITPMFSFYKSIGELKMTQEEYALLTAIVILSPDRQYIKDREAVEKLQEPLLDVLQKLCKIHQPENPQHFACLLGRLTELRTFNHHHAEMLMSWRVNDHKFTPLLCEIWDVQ
Vitamin D3 receptor (Homo sapiens), sequence (P11473 whole entry, looked up): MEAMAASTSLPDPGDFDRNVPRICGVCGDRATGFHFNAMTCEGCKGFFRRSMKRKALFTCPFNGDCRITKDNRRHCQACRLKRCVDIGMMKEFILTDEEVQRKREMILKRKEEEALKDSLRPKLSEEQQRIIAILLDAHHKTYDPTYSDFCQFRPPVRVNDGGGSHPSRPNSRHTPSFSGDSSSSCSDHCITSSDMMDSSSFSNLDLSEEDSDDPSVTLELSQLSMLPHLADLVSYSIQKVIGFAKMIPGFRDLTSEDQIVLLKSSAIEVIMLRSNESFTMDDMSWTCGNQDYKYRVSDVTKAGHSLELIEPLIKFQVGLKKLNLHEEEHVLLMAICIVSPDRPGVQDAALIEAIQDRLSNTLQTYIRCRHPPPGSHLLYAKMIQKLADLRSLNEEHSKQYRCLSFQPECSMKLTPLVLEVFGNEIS
Peroxisome proliferator-activated receptor delta (Homo sapiens), sequence (Q03181 whole entry, looked up): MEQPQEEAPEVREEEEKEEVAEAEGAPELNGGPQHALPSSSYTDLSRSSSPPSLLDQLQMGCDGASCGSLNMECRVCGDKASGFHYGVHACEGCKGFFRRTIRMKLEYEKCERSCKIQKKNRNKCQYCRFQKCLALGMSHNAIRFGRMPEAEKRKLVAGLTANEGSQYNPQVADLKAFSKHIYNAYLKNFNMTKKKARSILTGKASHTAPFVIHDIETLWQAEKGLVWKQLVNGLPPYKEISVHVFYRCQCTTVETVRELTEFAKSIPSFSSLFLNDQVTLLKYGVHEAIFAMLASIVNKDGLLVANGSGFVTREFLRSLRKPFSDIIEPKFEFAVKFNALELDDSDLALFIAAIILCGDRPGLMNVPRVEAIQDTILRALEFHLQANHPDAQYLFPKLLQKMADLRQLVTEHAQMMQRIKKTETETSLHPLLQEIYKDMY

CCCCCCCCC/C=C/CC1CC(=O)OC1=O (stereo unspecified)
not listed: [18] | [19]
inactive: all other assays above

COc1ccc(NC(C)=O)cc1N
not listed: [4] | [5] | [7] | [8] | [10]
inactive: all other assays above

OCCOCCN1CCN(C2=Nc3ccccc3Sc3ccccc32)CC1
not listed: [2] | [3] | [18]
inactive: all other assays above

CCOC(=O)NNc1nncc2ccccc12
not listed: [19]
inactive: all other assays above

CC1=C(C)S(=O)(=O)CCS1(=O)=O
not listed: [4] | [5] | [10]
inactive: all other assays above

C=CCOC(=O)c1ccccc1C(=O)OCC=C
not listed: [2] | [7] | [8] | [10] | [18]
inactive: all other assays above

O=C(O)CCCC[C@@H]1SC[C@@H]2NC(=O)N[C@@H]21
not listed: [4] | [5] | [10]
inactive: all other assays above

CCC(O)OC(O)CC (stereo unspecified)
not listed: [2] | [4] | [5] | [10] | [18]
inactive: all other assays above

Cc1ccc(N(C)C)cc1
not listed: [4] | [5] | [10]
inactive: all other assays above
